VDR inh: Inhibitors of the vitamin D receptor (VDR): qHTS | VDR-SRC2-3 peptide fluorescence polarization, 2 h | Potency, µM, for the others: max response, negative = inhibition, most hits filed as inhibitors | 400,000 compounds, 0.93% hits
Target sequence (P11473 whole entry, looked up): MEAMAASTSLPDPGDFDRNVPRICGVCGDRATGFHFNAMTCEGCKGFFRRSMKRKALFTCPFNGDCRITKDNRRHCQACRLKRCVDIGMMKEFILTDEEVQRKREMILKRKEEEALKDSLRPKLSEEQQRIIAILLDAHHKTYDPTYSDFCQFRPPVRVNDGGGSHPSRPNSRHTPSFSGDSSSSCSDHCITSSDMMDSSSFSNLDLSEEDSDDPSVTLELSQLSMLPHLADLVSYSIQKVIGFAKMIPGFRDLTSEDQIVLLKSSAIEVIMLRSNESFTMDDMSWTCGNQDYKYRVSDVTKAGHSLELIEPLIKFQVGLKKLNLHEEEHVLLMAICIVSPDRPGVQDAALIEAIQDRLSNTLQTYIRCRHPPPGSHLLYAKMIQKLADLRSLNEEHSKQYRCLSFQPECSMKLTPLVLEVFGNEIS
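The screen uses fluorescence polarization to detect compounds that interfere with recruitment of the SRC2-3 coactivator peptide to VDR; plates are read after 2 h at room temperature.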
GCN5L2 inh: qHTS Assay for Inhibitors of GCN5L2. Histone acetyltransferase KAT2A (Homo sapiens), Q92830. GCN5L2 HAT assay, ThioGlo1 CoA-SH fluorescence. Potency, µM (series often up to 58.9 µM), for inactives: top-dose activity change, negative = inhibition, actives largely listed as inhibitors. 390,000 compounds, 0.21% hits
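Enzyme at 20nM final was mixed with library compounds for 15 min at room temperature. Peptide H3(1-25) at 75uM, acetyl-CoA at 70uM and ThioGlo1 at 50uM were then added. Plates were read immediately and after 20 min (Ex340nm/Em540nm).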
TDP1 cell noCPT: qHTS for Inhibitors of human tyrosyl-DNA phosphodiesterase 1 (TDP1): qHTS in cells in absence of CPT; 420,000 compounds, 15% hits; Potency, µM (top dose mostly 46.2 µM), without a hit: top-dose activity change, negative = growth inhibition, hits mostly inhibitors; DT40 Tdp1-/- hTDP1 cells, no CPT, ATP luminescence, 48 h; further: nearly all actives have a fitted effect of over 55% in size
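Growth of hTDP1-complemented DT40 Tdp1-knockout cells is measured by ATP luminescence after at least 48 hr compound exposure at 37 °C, with DMSO substituting for the 20 nM CPT used in the parallel screen.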
TDP1 block: qHTS Assay for Inhibitors of Tyrosyl-DNA Phosphodiesterase (TDP1) | Tyrosyl-DNA phosphodiesterase 1 (Homo sapiens), Q9NUW8 | recombinant TDP1, AlphaScreen DNA substrate cleavage | Potency, µM (titrated, usually from 130 µM), for the others: at the highest dose activity change, negative = inhibition, most hits filed as inhibitors | 350,000 compounds, 0.28% hits; further: nearly all actives have a fitted effect of over 40% in size
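E. coli-derived human Tdp1, 1 nM final. Cpd preinc 15 min RT; substrate 15 nM final, 5 min RT; AS bead mix 10 ug/ml final, 10 min RT. Signal loss = tyrosine-FITC cleavage. No-enzyme wells = max signal.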
PLK1 PBD inh: qHTS for Inhibitors of PLK1-PDB (polo-like kinase 1 - polo-box domain): Primary Screen; 360,000 compounds, 2.8% hits; Potency, µM, inactives show max response, negative = inhibition, usual class: inhibitors; Plk1 PBD binding of FITC phosphopeptide, fluorescence polarization; Serine/threonine-protein kinase PLK1 (Homo sapiens), P53350; further: series mostly up to about 57 µM; nearly all actives have a fitted effect of over 65% in size
TDP1 cell CPT: qHTS for Inhibitors of human tyrosyl-DNA phosphodiesterase 1 (TDP1): qHTS in cells in presence of CPT | Potency, µM (highest dose often 46.2 µM), for inactives: at the highest dose activity change, negative = growth inhibition, usual class: inhibitors | 420,000 compounds, 12% hits | chicken DT40 Tdp1-/-;hTDP1 cells + 20 nM CPT, ATP luminescence, 48 h; further: nearly all actives have a fitted effect of over 55% in size
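Cell growth measured by CellTiter-Glo luminescence after a minimum 48 h, 37 C compound exposure with 20 nM CPT in Tdp1-knockout DT40 cells stably expressing hTDP1, seeded 400/well; qHTS titration format.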
Numbers without * were called inactive; ? = inconclusive; / = no result given. A selection: hits, their analogues and other compounds. The true share with any hit is near 18%. The call rests on the fitted dose curve; in most records, active means well fitted curve in the direction sought with a large enough effect; inconclusive means small, poorly fitted or top-dose-only effect, or another doubt; inactive means no such curve, though single readings can be large; an effect the other way counts as inactive or inconclusive. On the % scale 0 is the no-effect control and ±100 the full control effect; potency means the concentration at half of the fitted maximal effect.

SMILES	VDR inh	GCN5L2 inh	TDP1 cell noCPT	TDP1 block	PLK1 PBD inh	TDP1 cell CPT
CCN(CC)S(=O)(=O)c1cccc(S(=O)(=O)N2CCCCC2)c1	8%	-4%	-8%	-6%	2%	-6%
CC(C)c1cccc(-c2ccc3c(c2)S(=O)(=O)c2cccc(C(=O)O)c2C3=O)c1	-6%	-23%	-2%	3%	?	10%
O=C(CN1C(=O)C(=O)c2ccccc21)NC1CCCCC1	-2%	-6%	23µM*	0%	-10%	26µM*
O=C(N/N=C/c1ccccc1)c1cccc2ccccc12	-1%	/	1.3µM*	/	2%	?
COCCNc1ncnc2c1ncn2[C@H]1CN(Cc2cc(OC)c(OC)c(OC)c2)C[C@@H](CO)O1	/	/	-5%	/	-13%	-9%
CCNc1nc(SCCOc2ccc(C)cc2)nc(N(C)C)n1	5%	-4%	21µM*	-1%	-6%	16µM*
O=C1/C(=C/c2ccc(N3CCOCC3)o2)SC(=Nc2ccccc2)N1CCc1c[nH]c2ccccc12	79µM*	1%	2.1µM*	10%	27%	2.9µM*
Cc1cc(C)cc(-n2nnc(-c3nc(-c4ccccc4F)no3)c2C)c1	9%	?	?	0%	/	?
Cc1ccc2c(c1)c(-c1ccccc1)nc1nnnn12	-9%	-2%	?	-4%	24µM*	-8%
O=C(Nc1nc2n(n1)C(c1ccc(F)cc1)C=C(c1ccc(Cl)cc1)N2)c1ccco1 (centres undefined)	2%	-6%	?	3%	/	?
CC1(C)CC(NCCN2CCN(C3=CC(=C(C#N)C#N)CC(C)(C)C3)CC2)=CC(=C(C#N)C#N)C1	-20%	-8%	13µM*	5%	3%	18µM*
CCOc1ccc(C(=O)CSCC(=O)O)cc1	-10%	2%	2%	-4%	-10%	-23%
CCOc1cc(CNCCN2CCOCC2)ccc1OCc1ccccc1Cl	-2%	21%	18µM*	11%	-13%	?
COc1cc(CNCc2ccccn2)ccc1OCc1ccc(Cl)cc1	2%	18%	?	3%	4%	?
O=S1(=O)C2CC3C=CC2(O3)C(O)C(Cc2ccccc2)N1Cc1cccc(F)c1 (centres undefined)	-6%	/	/	9%	/	/
CCOCCc1nn2c(=O)cc(COC(=O)c3ccc4c(c3)OCO4)nc2s1	10%	5%	?	3%	/	?
O=[N+]([O-])c1cccc(-c2nnc(SCc3cccnc3)o2)c1	4%	-3%	3%	6%	-5%	-6%
COc1cc(C(=O)Nc2ccncc2)c([N+](=O)[O-])cc1OC	10%	0%	-10%	7%	5%	-1%
COc1ccc(-c2nc3oc4cc(OC)ccc4c(=O)c3c(=O)n2Cc2ccco2)cc1	-10%	-17%	23µM*	8%	-17%	?
COc1cc(N(C)C)c(OC)cc1/C=C1\C=Cc2ccccc21	/	/	13µM*	/	/	?
COc1ccccc1CNC(=O)c1cc(Sc2cccc(Cl)c2)nc2ccccc12	0%	1%	?	3%	/	?
CCn1c(C)c(C(C)=O)c(NCc2ccccc2)nc1=S	-2%	2%	-4%	4%	-2%	-12%

Assay outcomes deposited in PubChem BioAssay by National Center for Advancing Translational Sciences (NCATS).
